Shown are actives, neighbours in structure and some others; about 12% of the full set was active somewhere.
Shiga inhibitor = A qHTS for Small Molecule Inhibitors of Shiga Toxin | Vero cells, Shiga toxin protein synthesis inhibition reporter | inhibition, % at 38.7 µM | 290,000 compounds, 9.2% hits | AID 2315, 2010; in the data active = inhibition mostly above about 28%, no sharp cut-off; inactive = mostly below about 43%; also: 0% is about no effect
Cycloheximide cs = Cycloheximide Counterscreen for Small Molecule Inhibitors of Shiga Toxin. cell reporter, cycloheximide protein synthesis inhibition counterscreen. max response, %. 300,000 compounds, 12% hits. AID 2314, 2010; in the data active = max response mostly above about 13%, no sharp cut-off; inactive = mostly below about 14%; also: read at 38.3 µM for the half of the compounds with a filed dose; 0% is about no effect
LASV entry inh = qHTS for Inhibitors of binding or entry into cells for Lassa Virus | Lassa virus pseudotype entry inhibition, cell reporter | Potency, µM (series often up to 37.9 µM), for inactives: top-dose activity change, negative = inhibition, most hits filed as inhibitors | 300,000 compounds, 1.2% hits; calls by dose curve; tested in HEK293 cells; also: potency is read from the fitted curve at half-maximal effect; % is scaled to controls: 0 for no effect and ±100 for the full control effect; nearly all actives have a fitted effect of over 50% in size
Marburg entry inh = qHTS for inhibitors of binding or entry into cells for Marburg Virus | Marburg virus pseudotyped entry inhibition, cell reporter | Potency, µM (titrated, usually from 37.8 µM), inactives show at the top dose activity change, negative = inhibition, usual class: inhibitors | 300,000 compounds, 1.8% hits; calls by dose curve; tested in HEK293 cells; also: potency is read from the fitted curve at half-maximal effect; % is scaled to controls: 0 for no effect and ±100 for the full control effect
An asterisk follows results filed as active; ? = inconclusive; . = not tested or not shown; ! = a repeat was not active; [ ] = remark or other dose.

SMILES | Shiga inhibitor | Cycloheximide cs | LASV entry inh | Marburg entry inh
CC(=O)N1CCN(c2ccc(NC(=O)c3cc4ccccc4o3)cc2)CC1 | 20.1 | 22.1 | . | .
CC1CC(=O)N(CC(=O)Nc2ccc(F)cc2F)c2ccccc2S1 (stereo not drawn) | . | . | . | 9.3%[46.1 µM]
CCCCCN(C(=O)CCC(=O)OCC(=O)c1cccc(OC)c1)c1c(N)n(CCCC)c(=O)[nH]c1=O | -5.2 | 4.1 | 25.8% | 3.2%
CCOC(=O)C1CCN(C(=O)/C=C/c2ccc(OC)cc2)CC1 | 71.3* | 42.5* | ? | 3.4%
COC(=O)c1ccc(NC(=O)C2CC(=O)N(c3ccc(C)cc3)C2)cc1 (stereo not drawn) | 21.2 | 16.7* | 14.6% | 15.5%
CCCc1n[nH]c2c1C(=O)C(C(=O)OC)C(C)(C)C2 (stereo not drawn) | 17.3 | -0.5 | -16.2% | 3.0%
O=C(CSc1n[nH]c(=O)n1Cc1ccco1)Nc1ccccc1 | -3.2 | -3.0 | . | .
O=C(COC(=O)c1nc(Cl)ccc1Cl)c1ccc[nH]1 | . | . | -8.5% | -1.9%[46.1 µM]
COc1ccc(CCc2cc(OC)cc(=O)o2)cc1 | 31.7 | 19.4* | . | .
CC12CCC(C(=O)Nc3nc4ccccc4s3)(OC1=O)C2(C)C (stereo not drawn) | 85.4* | 28.8* | 2.8%[46.1 µM] | ?
Cc1ccc(-c2n[nH]c(Cc3ccccc3)n2)cc1 | 74.5* | 48.6* | . | .
Nc1nnc(SCc2cccnc2)s1 | 7.3 | 4.9 | 3.6% | ?
c1ccn2c(SCc3ccc4c(c3)OCO4)nnc2c1 | 113.6* | 40.3* | 20.1% | ?
O=C(OCC1CC(c2ccccc2)=NO1)c1ccc(Br)cc1 (stereo not drawn) | 5.3 | -0.2 | 1.6% | 15.0%
c1csc(-c2nnc(NC3CCCCC3)c3ccccc23)c1 | -4.5 | -4.9 | -16.6% | ?
Cc1ccc(C(=O)/C=C/NNC(=O)c2ccccc2O)cc1 | 20.9 | 12.8 | . | .
O=C(c1ccc2nc(Cc3cccc(Cl)c3)oc2c1)N1CCC(O)CC1 | -4.1 | -0.7 | . | .
N/C(Cc1cccs1)=N\OC(=O)COc1ccc(Br)cc1 | 23.4 | 30.2* | 4.9% | -0.5%
CC(C)N(CCNC(=O)c1ccc(OCC2CCCO2)cc1)C(C)C (stereo not drawn) | -18.5 | -2.6 | 4.2%[46.1 µM] | ?
Cc1cc(OCC(=O)NCCc2c[nH]c3ccccc23)c2c(C)cc(=O)oc2c1 | -6.5 | 0.2 | . | .
CC(C)[Si]1(C(C)C)OCC2OC(n3cnc4c(N)ncnc43)C(N)C2O[Si](C(C)C)(C(C)C)O1 (stereo not drawn) | . | . | ? | 12.6µM*
c1ccc(OCCN2CCN(Cc3nc(-c4ccc5c(c4)OCO5)no3)CC2)cc1 | 3.0 | 7.2 | . | .
CN1CCc2nc(NC(=O)COc3ccc4ccccc4c3)sc2C1 | 23.9 | 5.5 | ? | ?
NS(=O)(=O)c1ccc(-c2ccc(/C=N/NC(=O)c3ccc([N+](=O)[O-])cc3)o2)cc1 | -6.6 | -3.3 | . | .
CC(C)c1nc(CNC(=O)CCc2nnc(-c3ccsc3)o2)cs1 | 58.3 | 9.0 | 6.6% | 12.4%[46.1 µM]
SMILES | Shiga inhibitor | Cycloheximide cs | LASV entry inh | Marburg entry inh
Cc1cc(-c2ccc(S(=O)(=O)Nc3ccc(Cl)cc3C)cc2)on1 | . | . | -27.3%[46.1 µM] | .
COc1ccccc1NC(=O)Nc1ccc(CC#N)cc1 | 43.4* | 25.3* | . | .
CN(C)CCNC(=S)Nc1ccc(-c2nc3ccccc3[nH]2)cc1 | 122.4* | 46.0* | 8.5% | ?
COc1ccccc1CNC(=S)NC1CCCCC1 | 1.5 | 1.4 | 8.91µM* | ?
Cc1ccc(C=Nc2ccc(N(C)C)cc2)o1 | 109.0* | 24.2* | ? | 37.8%
Cc1ccc2cc3cc(C(=O)N4CC(C)CC(C)C4)oc3nc2c1 (stereo not drawn) | 40.7* | 27.2* | 4.7% | 13.8%
CC(=O)c1sc(-c2ccc(Cl)cc2)nc1C | 53.1* | 26.1* | ? | ?
COc1ccc(N2CCN(C(=O)NC3CC(=O)N(c4ccc(OC)cc4)C3)CC2)cc1 (stereo not drawn) | 16.0 | 12.8 | ? | 1.0%[46.1 µM]
c1ccc2c(c1)ccn2CCCN1CCCCC1 | . | . | 11.6% | ?
Cc1ccc(S(=O)(=O)Nc2ccc(-c3csc(-c4ccccc4)n3)cc2)cc1 | 9.6 | 7.5 | ? | -22.5%
Cc1ccc(CNC(=O)Nc2ccccc2)n1C | 27.9 | 17.2* | 19.0%[46.1 µM] | 9.2%[46.1 µM]
Cc1nc2ccccn2c(=O)c1CCN1CCC(C(=O)c2ccc(F)cc2)CC1 | -8.7 | -1.4 | -10.1% | 6.31µM*!

Compound activity (PubChem BioAssay)
